{"source": "PubChem BioAssay (NCI)", "note": "Values joined by “and” are separate entries in the source; they are usually repeats but may differ in a detail not shown here. Equal entries are not always repeated. This is part of a sample that, as a whole, favours compounds with a hit. Of some 83,000 tested, about 20% had one in any assay.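 Activity criterion: percent growth below 10, measured after cells in 96-well plates were exposed to a single compound concentration for 48 hours.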 Active and inactive are the calls of the source.", "data": [{"tested_on": "NCI-H23 lung", "experiment": "NCI-60 one-dose screen, 48 h (100 = growth as untreated, 0 = no growth, -100 = all killed)", "conditions": "10 µM unless noted", "values": [{"molecule": "CCCCNC(=O)c1ccccc1C", "growth": "90.4% (inactive)"}, {"molecule": "CC1(C)CC(=O)NC1=O", "growth": "96.5% (inactive)"}, {"molecule": "COc1ccc(C(=O)C(O)c2ccc(OC)cc2)cc1", "note": "(stereo not drawn)", "growth": "98.4% (inactive) and 92.7% (inactive)"}, {"molecule": "COc1ccc2nccc(Cl)c2c1", "growth": "98.4% (inactive)"}, {"molecule": "O=C(c1ccccc1)C1(Br)CCCCC1", "growth": "98% (inactive)"}, {"molecule": "CN(C=O)c1ccccc1", "growth": "84.9% (inactive)"}, {"molecule": "CCOCCC(=O)O", "growth": "110% (inactive)"}, {"molecule": "Cc1cc2ccccc2c2cc3ccccc3cc12", "growth": "94.9% (inactive)"}, {"molecule": "CS(=O)(=O)OCC1NC(=O)C(COS(C)(=O)=O)NC1=O", "note": "(stereo not drawn)", "growth": "84% (inactive) and 88.5% (inactive)"}, {"molecule": "Clc1ccc(/C=C/c2ccc3ccccc3n2)cc1", "growth": "37.6% (inactive) and 89.5% (inactive) and 71.2% (inactive)"}, {"molecule": "CCOC(=O)C1=CC(=O)CC(C)(C)O1", "growth": "104% (inactive) and 107% (inactive)"}, {"molecule": "CC(=O)Oc1cc(C)c(OC(C)=O)c(C)c1C", "growth": "97.3% (inactive)"}, {"molecule": "COc1ccc(/C=N/Nc2nc3ccccc3s2)cc1", "growth": "105% (inactive)"}, {"molecule": "CC1CCC(=O)N1c1ccc(N)cc1", "note": "(stereo not drawn)", "growth": "103% (inactive)"}, {"molecule": "Cc1ccc(N)cc1S(=O)(=O)O", "growth": "109% (inactive) and 107% (inactive)"}, {"molecule": "CCOC(C)=N", "growth": "105% (inactive)"}, {"molecule": "O=C(c1ccc(Cl)cc1)C1C(c2ccccc2)C1[N+](=O)[O-]", "note": "(stereo not drawn)", "growth": "84.6% (inactive)"}, {"molecule": "CC(CN(C)C)CN1c2ccccc2Sc2ccccc21", "note": "(stereo not drawn)", "growth": "88.9% (inactive) and 86% (inactive) and 86.6% (inactive)"}, {"molecule": "CCCC(=O)OCC(COC(=O)CCC)OC(=O)CCC", "growth": "104% (inactive)"}, {"molecule": "COc1ccccc1OCC(O)CO", "note": "(stereo not drawn)", "growth": "106% (inactive) and 103% (inactive)"}, {"molecule": "CC1(C)OC(=O)C(=Cc2ccc(C#N)cc2)C(=O)O1", "growth": "104% (inactive)"}, {"molecule": "CCC(=O)Oc1ccc(OCc2ccccc2)cc1", "growth": "85.5% (inactive) and 83.8% (inactive)"}, {"molecule": "O=C(c1ccncc1)c1c(Cc2ccccc2)ccc2ccccc12", "growth": "55.2% (inactive)"}, {"molecule": "CCCC(=O)Oc1ccc2ccccc2c1", "growth": "98.7% (inactive)"}, {"molecule": "CCOC(=O)C1=C(C)NC(C)=C(C(=O)OCC)C1", "growth": "103% (inactive) and 92.2% (inactive)"}, {"molecule": "C/C(CC(C)C)=N/NC(N)=S", "growth": "88.8% (inactive)"}, {"molecule": "OCc1cccc(F)c1", "growth": "79.6% (inactive)"}, {"molecule": "Cc1cc(=NO)cc(C)n1O", "growth": "109% (inactive)"}, {"molecule": "OCc1ccccc1F", "growth": "88% (inactive)"}, {"molecule": "COc1cc(Cl)ccc1C", "growth": "90.3% (inactive)"}, {"molecule": "COC(=O)c1nc(=S)[nH]c(C(=O)OC)c1C(=O)c1ccc(OC)cc1", "growth": "97.4% (inactive)"}, {"molecule": "CCN(CC)C(=S)SCCO", "growth": "93.3% (inactive)"}, {"molecule": "OCCSc1ccc(Cl)cc1", "growth": "112% (inactive) and 102% (inactive)"}, {"molecule": "Nc1nc(-c2ccccn2)cc(-c2cc(-c3ccccn3)nc(N)n2)n1", "growth": "103% (inactive)"}, {"molecule": "COc1cc(C2c3cc4c(cc3C(OC(=O)C[n+]3ccccc3)C3COC(=O)C23)OCO4)cc(OC)c1OC", "note": "(stereo not drawn)", "growth": "20.8% (inactive)"}, {"molecule": "CSc1nc(N)c(N)c(N)n1", "growth": "97.9% (inactive)"}, {"molecule": "C/C=C(/C(=O)NC(N)=O)C(C)C", "growth": "104% (inactive)"}, {"molecule": "CC(O)CCNC(c1ccccc1)C(O)c1ccccc1", "note": "(stereo not drawn)", "growth": "105% (inactive)"}, {"molecule": "Cc1c(Cl)c(C)c(Cc2c(C)c(Cl)c(C)c(Cl)c2O)c(O)c1Cl", "growth": "-13% (active)"}]}, {"tested_on": "NCI-H226 lung", "experiment": "NCI-60 one-dose screen, 48 h (100 = growth as untreated, 0 = no growth, -100 = all killed)", "conditions": "10 µM unless noted", "values": [{"molecule": "CCCCNC(=O)c1ccccc1C", "growth": "94.4% (inactive)"}, {"molecule": "CC1(C)CC(=O)NC1=O", "growth": "99.6% (inactive)"}, {"molecule": "COc1ccc(C(=O)C(O)c2ccc(OC)cc2)cc1", "note": "(stereo not drawn)", "growth": "92.5% (inactive) and 96.2% (inactive)"}, {"molecule": "COc1ccc2nccc(Cl)c2c1", "growth": "85.1% (inactive)"}, {"molecule": "O=C(c1ccccc1)C1(Br)CCCCC1", "growth": "87.5% (inactive)"}, {"molecule": "CN(C=O)c1ccccc1", "growth": "75.3% (inactive)"}, {"molecule": "CCOCCC(=O)O", "growth": "99.4% (inactive)"}, {"molecule": "Cc1cc2ccccc2c2cc3ccccc3cc12", "growth": "68.4% (inactive)"}, {"molecule": "CS(=O)(=O)OCC1NC(=O)C(COS(C)(=O)=O)NC1=O", "note": "(stereo not drawn)", "growth": "96.2% (inactive) and 99.2% (inactive)"}, {"molecule": "Clc1ccc(/C=C/c2ccc3ccccc3n2)cc1", "growth": "84.1% (inactive) and 81.1% (inactive) and 92.6% (inactive)"}, {"molecule": "CCOC(=O)C1=CC(=O)CC(C)(C)O1", "growth": "114% (inactive) and 95.3% (inactive)"}, {"molecule": "CC(=O)Oc1cc(C)c(OC(C)=O)c(C)c1C", "growth": "101% (inactive)"}, {"molecule": "COc1ccc(/C=N/Nc2nc3ccccc3s2)cc1", "growth": "99.4% (inactive)"}, {"molecule": "CC1CCC(=O)N1c1ccc(N)cc1", "note": "(stereo not drawn)", "growth": "100% (inactive)"}, {"molecule": "Cc1ccc(N)cc1S(=O)(=O)O", "growth": "109% (inactive)"}, {"molecule": "CCOC(C)=N", "growth": "112% (inactive)"}, {"molecule": "O=C(c1ccc(Cl)cc1)C1C(c2ccccc2)C1[N+](=O)[O-]", "note": "(stereo not drawn)", "growth": "97.2% (inactive)"}, {"molecule": "CC(CN(C)C)CN1c2ccccc2Sc2ccccc21", "note": "(stereo not drawn)", "growth": "132% (inactive) and 112% (inactive)"}, {"molecule": "CCCC(=O)OCC(COC(=O)CCC)OC(=O)CCC", "growth": "94.5% (inactive)"}, {"molecule": "COc1ccccc1OCC(O)CO", "note": "(stereo not drawn)", "growth": "102% (inactive) and 94.6% (inactive)"}, {"molecule": "CC1(C)OC(=O)C(=Cc2ccc(C#N)cc2)C(=O)O1", "growth": "92.6% (inactive)"}, {"molecule": "CCC(=O)Oc1ccc(OCc2ccccc2)cc1", "growth": "104% (inactive) and 103% (inactive)"}, {"molecule": "O=C(c1ccncc1)c1c(Cc2ccccc2)ccc2ccccc12", "growth": "82.5% (inactive)"}, {"molecule": "CCCC(=O)Oc1ccc2ccccc2c1", "growth": "103% (inactive)"}, {"molecule": "CCOC(=O)C1=C(C)NC(C)=C(C(=O)OCC)C1", "growth": "96.7% (inactive) and 96.4% (inactive)"}, {"molecule": "C/C(CC(C)C)=N/NC(N)=S", "growth": "85.8% (inactive)"}, {"molecule": "OCc1cccc(F)c1", "growth": "104% (inactive)"}, {"molecule": "Cc1cc(=NO)cc(C)n1O", "growth": "114% (inactive)"}, {"molecule": "OCc1ccccc1F", "growth": "103% (inactive)"}, {"molecule": "COc1cc(Cl)ccc1C", "growth": "98.3% (inactive)"}, {"molecule": "COC(=O)c1nc(=S)[nH]c(C(=O)OC)c1C(=O)c1ccc(OC)cc1", "growth": "90.7% (inactive)"}, {"molecule": "CCN(CC)C(=S)SCCO", "growth": "99.3% (inactive)"}, {"molecule": "OCCSc1ccc(Cl)cc1", "growth": "116% (inactive) and 99.3% (inactive)"}, {"molecule": "Nc1nc(-c2ccccn2)cc(-c2cc(-c3ccccn3)nc(N)n2)n1", "growth": "96.1% (inactive)"}, {"molecule": "COc1cc(C2c3cc4c(cc3C(OC(=O)C[n+]3ccccc3)C3COC(=O)C23)OCO4)cc(OC)c1OC", "note": "(stereo not drawn)", "growth": "22.5% (inactive)"}, {"molecule": "CSc1nc(N)c(N)c(N)n1", "growth": "91.9% (inactive)"}, {"molecule": "C/C=C(/C(=O)NC(N)=O)C(C)C", "growth": "116% (inactive)"}, {"molecule": "CC(O)CCNC(c1ccccc1)C(O)c1ccccc1", "note": "(stereo not drawn)", "growth": "111% (inactive)"}, {"molecule": "Cc1c(Cl)c(C)c(Cc2c(C)c(Cl)c(C)c(Cl)c2O)c(O)c1Cl", "growth": "15.7% (inactive)"}]}]}
